# Screening data deposited in PubChem by National Center for Advancing Translational Sciences (NCATS).
# Sampled rows, rich in hits. Any-hit rate of the full collection: about 1.5%.
# FEN1 inhibitor = qHTS Assay for the Inhibitors of Human Flap endonuclease 1 (FEN1); P39748; 390,000 compounds, 0.35% hits; Potency, µM (series often up to 114 µM), inactives show at the top dose activity change, negative = inhibition, most hits filed as inhibitors; Recombinant FEN1 flap cleavage, fluorescence, 15 min; further: potency means the concentration at half of the fitted maximal effect; nearly all actives have a fitted effect of over 65% in size
#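 Potency values derive from four-parameter Hill fits of normalized qHTS data. The reaction used 10 nM FEN1 preincubated 15 min at room temperature with compound, then 50 nM DNA substrate, read at 0 and 15 min.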
# BLM inh-1 = qHTS Assay for Inhibitors of Bloom's syndrome helicase (BLM); RecQ-like DNA helicase BLM (Homo sapiens), P54132; recombinant BLM DNA unwinding, fluorescence dequenching; Potency, µM (top dose mostly 56.1 µM), without a hit: at the top dose activity change, negative = inhibition, most hits filed as inhibitors; 350,000 compounds, 0.2% hits;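 further: potency means the concentration at half of the fitted maximal effect; plate controls were vehicle for no effect and no enzyme for full effect; nearly all actives have a fitted effect of over 35% in size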
# Target sequence (P54132 whole entry, looked up): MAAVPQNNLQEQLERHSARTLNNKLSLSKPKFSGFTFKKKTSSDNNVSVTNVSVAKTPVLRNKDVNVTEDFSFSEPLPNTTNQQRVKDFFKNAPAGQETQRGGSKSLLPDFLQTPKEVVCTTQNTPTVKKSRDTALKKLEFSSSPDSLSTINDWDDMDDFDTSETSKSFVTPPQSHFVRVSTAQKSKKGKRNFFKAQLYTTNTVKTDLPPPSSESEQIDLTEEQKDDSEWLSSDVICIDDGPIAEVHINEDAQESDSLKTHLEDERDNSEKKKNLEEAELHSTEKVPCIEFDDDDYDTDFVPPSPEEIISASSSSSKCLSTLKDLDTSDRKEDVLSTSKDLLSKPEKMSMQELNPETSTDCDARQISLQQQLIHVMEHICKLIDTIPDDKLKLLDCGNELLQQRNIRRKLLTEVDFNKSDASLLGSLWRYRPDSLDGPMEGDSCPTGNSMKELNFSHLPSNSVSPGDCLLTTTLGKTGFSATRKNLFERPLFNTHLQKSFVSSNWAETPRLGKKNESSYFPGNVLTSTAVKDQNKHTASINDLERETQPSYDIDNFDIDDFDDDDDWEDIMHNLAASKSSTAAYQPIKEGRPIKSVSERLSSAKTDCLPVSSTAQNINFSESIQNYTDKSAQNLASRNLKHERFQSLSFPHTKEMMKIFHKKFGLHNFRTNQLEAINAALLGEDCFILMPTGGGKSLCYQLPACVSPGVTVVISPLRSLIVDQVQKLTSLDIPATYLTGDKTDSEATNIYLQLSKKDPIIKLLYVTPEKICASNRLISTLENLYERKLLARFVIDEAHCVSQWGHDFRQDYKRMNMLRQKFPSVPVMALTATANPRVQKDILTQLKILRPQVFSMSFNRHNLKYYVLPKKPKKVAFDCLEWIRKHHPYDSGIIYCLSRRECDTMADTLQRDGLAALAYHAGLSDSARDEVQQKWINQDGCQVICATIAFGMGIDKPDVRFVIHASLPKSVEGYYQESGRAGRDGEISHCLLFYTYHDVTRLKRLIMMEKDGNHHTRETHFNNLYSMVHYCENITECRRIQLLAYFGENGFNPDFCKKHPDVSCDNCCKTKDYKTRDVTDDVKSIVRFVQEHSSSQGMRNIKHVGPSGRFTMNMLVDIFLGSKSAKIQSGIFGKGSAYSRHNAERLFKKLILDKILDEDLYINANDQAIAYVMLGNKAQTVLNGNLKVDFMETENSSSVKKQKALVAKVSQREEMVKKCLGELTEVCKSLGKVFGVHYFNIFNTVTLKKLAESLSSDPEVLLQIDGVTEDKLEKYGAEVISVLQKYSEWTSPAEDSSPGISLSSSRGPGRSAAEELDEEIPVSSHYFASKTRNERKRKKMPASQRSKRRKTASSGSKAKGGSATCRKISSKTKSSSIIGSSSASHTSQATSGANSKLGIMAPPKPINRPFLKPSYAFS
# PI5P4K alpha inh = qHTS for Inhibitors of phosphatidylinositol 5-phosphate 4-kinase (PI5P4K) | AID 652105, 2013 | PI5P4Kalpha enzyme, ADP-Glo luminescence, 60 min; active compounds read low | max response, % | 330,000 compounds, 1.2% hits; active means max response of -50% or lower; inconclusive means between -30% and -50%; inactive means -30% or higher; further: value at the top dose of about 77 µM
#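 Compounds were pin-transferred onto PI5P4Kalpha and substrate in HEPES pH 7.4 buffer with EGTA, CHAPS and 5% DMSO. ATP (5 microM final) started the reaction, which ran 60 minutes at room temperature before ADP-Glo detection.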
# RECQ1 inh-1 = qHTS Assay for Inhibitors of RecQ-Like Dna Helicase 1 (RECQ1); ATP-dependent DNA helicase Q1 (Homo sapiens), P46063; RECQ1 DNA unwinding, red fluorescence kinetic read; Potency, µM (titrated, usually from 57.3 µM), for the others: at the highest dose activity, negative = inhibition, most hits filed as inhibitors; 240,000 compounds, 0.54% hits; AID 2549, 2010;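 further: potency means the concentration at half of the fitted maximal effect; plate controls were vehicle for no effect and no enzyme for full effect; nearly all actives have a fitted effect of over 30% in size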
#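 RECQ1T1 50 nM; forked duplex (20 bp + 30-nt ss tails) 200 nM, ATP 2 mM final; pH 8.0, 2 mM MgCl2, 2.5 ug/ml poly(dI-dC); 15 min compound preincubation; discontinuous kinetic read over 2 h at RT.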
# APE1 inh = qHTS Assay for Inhibitors of the Human Apurinic/apyrimidinic Endonuclease 1 (APE1); DNA repair nuclease/redox regulator APEX1 (Homo sapiens), P27695; recombinant APE1, TAMRA/BHQ-2 abasic DNA cleavage fluorescence; Potency, µM (top dose mostly 65.8 µM), for the others: top-dose activity change, negative = inhibition, actives largely listed as inhibitors; 350,000 compounds, 0.35% hits; AID 2517, 2012;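 further: potency means the concentration at half of the fitted maximal effect; plate controls were vehicle for no effect and reference inhibitor for full effect; nearly all actives have a fitted effect of over 55% in size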
#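 Readout is kinetic fluorescence (ex 525, em 598 nm) from cleavage of 50 nM TAMRA/BHQ-2 THF abasic duplex by 0.75 nM APE1, compound added 15 min beforehand at RT.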
# WRN inhibitor = qHTS for Inhibitors of WRN Helicase; Bifunctional 3'-5' exonuclease/ATP-dependent helicase WRN (Homo sapiens), Q14191; WRN helicase unwinding, fluorescent forked duplex, kinetic; Potency, µM (top dose mostly 114 µM), for the others: top-dose activity change, negative = inhibition, actives largely listed as inhibitors; 360,000 compounds, 0.46% hits; AID 651768, 2012; further: potency means the concentration at half of the fitted maximal effect; nearly all actives have a fitted effect of over 55% in size
#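 Screening of the MLSMR collection measured strand separation of a quenched forked DNA duplex (100 nM) by 20 nM WRN with 2 mM ATP, all final. Compounds were preincubated with enzyme 15 min at room temperature.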
# BLM inh-2 = qHTS Confirmation Assay for Inhibitors of Bloom's syndrome helicase (BLM) | shares compounds with BLM inh-1 | BLM DNA unwinding, fluorescence quenching, biochemical | AID 2585, 2010 | Potency, µM, without a hit: max response, negative = inhibition, hits mostly inhibitors | 220 compounds, 40% hits;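 further: strand separation dequenches TAMRA so unwinding raises red fluorescence; potency means the concentration at half of the fitted maximal effect; series mostly up to about 69 µM; nearly all actives have a fitted effect of over 45% in size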
# RECQ1 inh conf = Confirmation qHTS Assay for Inhibitors of RecQ-Like Dna Helicase 1 (RECQ1) | shares compounds with RECQ1 inh-1 | RECQ1 helicase DNA unwinding, fluorescence | Potency, µM (series often up to 229 µM), for inactives: at the top dose activity change, negative = inhibition, most hits filed as inhibitors | 610 compounds, 28% hits; further: potency means the concentration at half of the fitted maximal effect; nearly all actives have a fitted effect of over 45% in size
# ADP FP counter = Counterscreen for RECQ1 Inhibitors: ADP Fluorescence Polarization Displacement Assay; shares compounds with RECQ1 inh-1; ADP fluorescence polarization displacement counterscreen; 530 compounds, 27% hits; Potency, µM (highest dose often 228 µM), without a hit: at the top dose activity change, negative = inhibition, actives largely listed as inhibitors; further: potency means the concentration at half of the fitted maximal effect; nearly all actives have a fitted effect of over 45% in size
# RECQ1 inh-2 = Confirmation qHTS Assay for Inhibitors of RecQ-Like Dna Helicase 1 (RECQ1) - Round 2 Cherry Picks; recombinant RECQ1 DNA unwinding, red fluorescence; AID 504841, 2011; Potency, µM (titrated, usually from 119 µM), for the others: at the top dose activity, negative = inhibition, hits mostly inhibitors; 1,100 compounds, 15% hits; shares compounds with RECQ1 inh-1; further: potency means the concentration at half of the fitted maximal effect; nearly all actives have a fitted effect of over 50% in size
# An asterisk follows results filed as active; ? = inconclusive; . = no result given; ! = not confirmed by another sample; [ ] = remark or other dose. Unless noted, the call rests on the fitted dose curve; in most records, active means well fitted curve in the direction sought with a large enough effect; inconclusive means small, poorly fitted or top-dose-only effect, or another doubt; inactive means no such curve, though single readings can be large; an effect the other way counts as inactive or inconclusive. Unless noted, on the % scale 0 is the no-effect control and ±100 the full control effect.
SMILES,FEN1 inhibitor,BLM inh-1,PI5P4K alpha inh,RECQ1 inh-1,APE1 inh,WRN inhibitor,BLM inh-2,RECQ1 inh conf,others
Cc1[nH]c2ccccc2c1/C=N/NC(=O)c1cccc([N+](=O)[O-])c1,?,-8%,8,1.6µM*,-11%,-11%[57.1 µM],?,?,ADP FP counter=41%[91.9 µM]
CCOc1ccc(C(=O)Nc2ccc(-c3nc4ccccc4[nH]3)cc2)cc1[N+](=O)[O-],4%,-15%,-4,7.9µM*,0%,?,?,?,RECQ1 inh-2=?
Cn1c(CNC(=O)c2ccco2)nnc1SCC(=O)N1c2ccccc2Sc2ccccc21,7%,-2%,0,3%,-7%,-2%,.,-1%,ADP FP counter=14%
O=C(/C=C/c1ccc(Br)cc1)c1ccc(NC(=O)c2ccco2)cc1,-14%,-18%,-19,4µM*,17%,-7%,27µM*,?,RECQ1 inh-2=?
COc1ccc(S(=O)(=O)NCCS(=O)(=O)N2CCN(c3ccccc3F)CC2)cc1,1%,-1%,.,.,.,.,.,.,
Cc1ccc(S(=O)(=O)NCC(c2ccc(N(C)C)cc2)N2CCc3ccccc32)cc1C (configuration not stated),13%,-6%,.,.,.,.,.,.,
CC(=O)Nc1cc(C(=O)Nc2ccc3c(c2)N(C)C(=O)c2ccccc2S3)ccc1C,1%,1%,.,.,.,.,.,.,
Cc1c2oc3c(C)ccc(C(=O)N[C@@H]4C(=O)N[C@H](C(C)C)C(=O)N5CCC[C@H]5C(=O)N(C)CC(=O)N(C)[C@@H](C(C)C)C(=O)O[C@@H]4C)c3nc-2c(C(=O)N[C@@H]2C(=O)N[C@H](C(C)C)C(=O)N3CCC[C@H]3C(=O)N(C)CC(=O)N(C)[C@@H](C(C)C)C(=O)O[C@@H]2C)c(N)c1=O,.,?,.,3.5µM*,13µM*!,.,?,1.4µM*,
CCSc1ccc(-c2ccco2)nn1,2%,10µM*,-16,-22%,0%,-1%,?,.,
O=C(CCc1c[nH]c2ccccc12)NC(Cc1c[nH]c2ccccc12)C(=O)O (configuration not stated),15%,32µM*,3,.,21µM*,-5%,-8%,.,
CCc1nnc(N/N=C/c2cccs2)n1N,-13%,7%,-11,3%,11%,0%[11.6 µM],.,.,
O=C(N/N=C/c1cccc(F)c1)c1cc(-c2ccco2)nc2ccccc12,?,11µM*,-88*,22µM*,4.5µM*,56µM*,5.8µM*,28µM*,ADP FP counter=?
COc1ccc(Cc2nc3ccccc3n2CC(=O)N/N=C/c2ccc(C)cc2O)cc1OC,?,10µM*,-11,9%,-4%,-20%[11.6 µM],?,.,
O=C(O)C1Nc2c(O)cccc2C2C=CCC12 (configuration not stated),40µM*,4.5µM*,-81*,4µM*,3.5µM*,11µM*,5.4µM*,?,
Nc1ccc(/C=C/c2ccc(N)cc2S(=O)(=O)O)c(S(=O)(=O)O)c1,.,52%,.,.,.,.,.,.,
COc1cccc(Nc2ncc3nc(-c4cc(F)cc(F)c4)c(=O)n(CCC#N)c3n2)c1,.,-5%,.,?,18%,.,.,.,RECQ1 inh-2=?
CC(=O)Nc1ccc(SCC(=O)c2ccc(Br)s2)cc1,1%,-13%,-24,.,29%,-30%,.,.,
CCOc1ccccc1CNc1ccc(O)cc1,-10%,28µM*,?,20µM*,-19%,-23%,-9%,10%[114 µM],ADP FP counter=56µM*;RECQ1 inh-2=1%
CC1OC2(C)OC(=N)C1(C#N)C(C#N)(C#N)C2c1ccccc1 (configuration not stated),1%,-18%,-28,3%,1%,-20%,.,.,
COc1ccc(C(=O)N/N=C/c2ccc(OC)c(COc3ccccc3)c2)cc1,-3%,1%,-2,.,15%,-9%,.,.,
Cc1ccc2nc(/C(C#N)=C/c3ccc(-c4cccc([N+](=O)[O-])c4)o3)[nH]c2c1,45µM*,22µM*,-2,-9%,5%,?,13µM*,.,
Cc1ccc(SCC(=O)c2ccc(CC(=O)O)s2)cc1,-3%,25µM*,?,25µM*,-12%,?,?,.,RECQ1 inh-2=7%
O=c1c(-c2cc(F)cc(F)c2)nc2cnc(N3CCNCC3)nc2n1Cc1ccc(F)cc1,.,35µM*,.,?,?,.,?,.,RECQ1 inh-2=?
O=C(CSc1nc(-c2ccccc2)nc2c1Cc1ccccc1O2)Nc1ccc(C(=O)O)cc1,?,10µM*,-63*,8.9µM*,1%,?,13µM*,4%[69.1 µM],
O=C1CCN(Cc2ccco2)C(=S)N1,-6%,.,11,.,.,0%,.,.,
COc1ccc(Br)cc1CNc1ccc(O)cc1,-12%,20µM*,-29,28µM*,-9%,-12%[57.1 µM],-3%,.,RECQ1 inh-2=-12%
Cc1cccc(N2CCN(C(=O)Cc3ccc(-n4c(=O)[nH]c5ccsc5c4=O)cc3)CC2)c1C,1%,2%,2,-10%,17%,-20%,.,-10%,ADP FP counter=21%
Nc1cc(=O)[nH]c(SCC(=O)Nc2ccc3c(c2)CCC3)n1,4%,-6%,5,?,?,-5%,.,.,RECQ1 inh-2=-12%
Cc1nn(-c2ccccc2)c2c1N(CCCC(=O)NC(C)c1ccccc1)C(=O)CS2 (configuration not stated),-2%,0%,.,.,.,.,.,.,
